Counter-ions that a name gives are not always drawn.

One assay has as its system MARIMO. The experiment in a line: cell viability relative to vehicle control; higher = less cytotoxic. The conditions noted are these: 10 µM; SRSF2 genotype: SRSF2 P95H/wt. An outline of the steps:
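CRISPR-edited SRSF2 P95 mutant and isogenic wild-type clones of four leukaemia lines were screened against Selleck bioactive, kinase and epigenetic probe libraries, with identity-inconsistent compounds removed. Compounds were acoustically dispensed into 384-well plates at a single 10 µM dose, with 2000 cells in 50 µL medium per well. After 48 h, supernatant was removed and CellTiter-Glo luminescence was read. Viability was expressed as percent of the on-plate DMSO vehicle control, analysed in Genedata Screener.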
Broadly, the cell viability is a read-out of living cells in per cent, often relative to untreated cells. For `COc1cc(C(=O)OCCCCNC(=N)N)cc(OC)c1O` [Leonurine], the cell viability is 98.4%.
On to `C[C@@H](Oc1ccc2[nH]nc(/C=C/c3cnn(CCO)c3)c2c1)c1c(Cl)cncc1Cl`, for which the cell viability turned out to be 6.39%.
For the compound `COc1ccccc1S(=O)(=O)Nc1ccc2c(c1)CN(C)C(=O)N2`, the cell viability stood at 48.9%.
For `Clc1cccc(CN=C2Nc3ccccc3NC23CCNCC3)c1` [Liproxstatin-1], the cell viability turned out to be 73%.
Take `O=C(O)c1ccc(O)c2ncccc12`: the cell viability amounted to 107%.
For the compound `CO[C@H]1C[C@@H]2CC[C@@H](C)[C@@](O)(O2)C(=O)C(=O)N2CCCC[C@H]2C(=O)O[C@H]([C@H](C)C[C@@H]2CC[C@@H](OP(C)(C)=O)[C@H](OC)C2)CC(=O)[C@H](C)/C=C(\C)[C@@H](O)[C@@H](OC)C(=O)[C@H](C)C[C@H](C)/C=C/C=C/C=C/1C` [Deforolimus (MK-8669)], the cell viability was 75%.
As for `Cc1ccc(-c2n[nH]c3c2C(c2cccc(O)c2)N(c2ccc(C(=O)O)cc2)C3=O)cc1` (centres undefined), the cell viability came out at 101%.
Regarding `C=C(C(=O)O)C1CCC(C)C2CCC(C)=CC12` (centres undefined) [Artemisic acid], the cell viability was determined as 108%.
The same measure, in the same setting: the result for `CC(C)c1ccc(NC(=O)Cn2cnc3c2c(=O)n(C)c(=O)n3C)cc1` reads 91%.

The assay is the same for the next values; noted with them: 10 µM; SRSF2 genotype: SRSF2 wt/wt.
Turning to `CC(C)Cc1ccc(C(C)C(=O)O)cc1` (centres undefined) [Ibuprofen (Advil)], the cell viability was found to be 100%.
Consider `COCCOc1cnc2ccn([C@H](C)c3nnc4c(F)cc(-c5cnn(C)c5)cn34)c(=O)c2c1`, for which the cell viability amounted to 94.3%.
Same read-out and setting: the result for `CC(=O)O[C@H]1C(=O)[C@@]2(C)[C@H]([C@H](OC(=O)c3ccccc3)[C@]3(O)C[C@H](OC(=O)[C@H](O)[C@@H](NC(=O)c4ccccc4)c4ccccc4)C(C)=C1C3(C)C)[C@]1(OC(C)=O)CO[C@@H]1C[C@@H]2O` [Paclitaxel (Taxol)] reads 4.98%.
Same read-out and setting: for `O=C[C@H](O)[C@H]1OC(=O)[C@@H](O)[C@H]1O` [D-Glucurone] the value was 95.1%.
Turning to `CC(Oc1cc(-c2cnn(C3CCNCC3)c2)cnc1N)c1c(Cl)ccc(F)c1Cl` [(S)-crizotinib], the cell viability came out at 92%.
On the same count and under the same terms, for `CCS(=O)(=O)N1CCC([C@@H](C)n2c(C)c(C(=O)NCc3c(OC)cc(C)[nH]c3=O)c3ccccc32)CC1` the value was 111%; for `C#Cc1cccc(Nc2ncnc3cc4c(cc23)OCCOCCOCCO4)c1` [Icotinib], 98.3%; for `COc1cc(Nc2c(C#N)cnc3cc(OCCCN4CCN(C)CC4)c(OC)cc23)c(Cl)cc1Cl` [Bosutinib (SKI-606)], 37.6%.
Regarding `COC(=O)N[C@H](C(=O)N1CC2(CC2)C[C@H]1c1nc(-c2ccc3c(c2)C(F)(F)c2cc(-c4ccc5[nH]c([C@@H]6[C@H]7CC[C@H](C7)N6C(=O)[C@@H](NC(=O)OC)C(C)C)nc5c4)ccc2-3)c[nH]1)C(C)C` [Ledipasvir (GS5885)], the cell viability was found to be 90.2%.
Regarding `Clc1ccc(CSC(Cn2ccnc2)c2ccc(Cl)cc2Cl)cc1` (centres undefined) [Sulconazole Nitrate], the cell viability was found to be 43.2%.
On the same count and under the same terms, for `COc1ccc2c(c1)c(CC(=O)OCC(=O)O)c(C)n2C(=O)c1ccc(Cl)cc1` [Acemetacin (Emflex)] the value was 94.9%; for `CC(C)(O)C1CCC(C)(C2C(O)CC3(C)C4CC(O)C5C(C)(C)C(O)CCC56CC46CCC23C)O1` (centres undefined) [Cyclogalegenol], 104%.
Turning to `Cc1cc(Cn2cnc3c2CC(C(=O)O)N(C(=O)C(c2ccccc2)c2ccccc2)C3)ccc1N(C)C` (centres undefined), the cell viability is 101%.
As to `CC[C@H](NC(=O)[C@H](C)NC)C(=O)N1C[C@@H](O)C[C@H]1Cc1c(-c2[nH]c3cc(F)ccc3c2C[C@@H]2C[C@H](O)CN2C(=O)[C@H](CC)NC(=O)[C@H](C)NC)[nH]c2cc(F)ccc12`, the cell viability was determined as 93.4%.
Turning to `NCCCCCC(=O)O`, the cell viability came to 98.5%.
The same measure, in the same setting: the result for `Cc1ccc(NC(=S)NNc2c([N+](=O)[O-])cc(C(F)(F)F)cc2[N+](=O)[O-])cc1Cl` reads 86.2%; that for `CCCCCCCCCC(C)=O` [Methylnonylketone], 101%.
Still for that read-out and setting: for `CC(C)n1nccc1-c1ncccc1COc1cccc(O)c1C=O` [Voxelotor(GBT440, GTx011)] the value was 103%; for `O=c1cc(CN2CCOCC2)occ1OCCCCCSc1ccnc2cc(C(F)(F)F)ccc12`, 37.7%.
The same measure, in the same setting: for `CCCOC(=O)c1cc(O)c(O)c(O)c1` [Propyl gallate] the value was 99.1%.
`Cn1c2ccccc2c2c3c(c4c5ccccc5n(CCC#N)c4c21)CNC3=O`: the cell viability came to 93.9%.
Same read-out and setting: the result for `CC(C)c1ccccc1Cc1cc(C(=O)Nc2ccc(S(=O)(=O)c3ccccc3C(C)(C)C)cc2)c(O)c(O)c1O` reads 18.2%; that for `COc1ccc2cc1Oc1ccc(cc1)C[C@H]1c3cc(c(OC)cc3CCN1C)Oc1c(O)c(OC)cc3c1[C@H](C2)N(C)CC3` [Fangchinoline], 1.57%; that for `CC(C)C(=O)Oc1ccc(CO)cc1[C@H](CCN(C(C)C)C(C)C)c1ccccc1` [Fesoterodine Fumarate], 98.4%.
On the same count and under the same terms, for `COc1ccc2c(c1)c(CC(=O)O)c(C)n2C(=O)c1ccc(Cl)cc1` [Indometacin Sodium] the value was 103%; for `Nc1cccc(S(=O)(=O)N2CCCN(S(=O)(=O)c3ccc4c(c3)OCCO4)CC2)c1`, 98.8%.
As to `Cc1cc(-c2ncc(CC(=O)Nc3ccc(-c4cnccn4)cn3)cc2C)ccn1`, the cell viability was 70%.
For the compound `CC(C)(O)C1CCC(C)(C2C(O)CC3(C)C4CC(OC5OC(CO)C(O)C(O)C5O)C5C(C)(C)C(OC6OCC(O)C(O)C6O)CCC56CC46CCC23C)O1` (centres undefined) [Astragaloside A], the cell viability was determined as 111%.
Still for that read-out and setting: for `O=c1[nH]cnc2c1ncn2[C@H]1C[C@H](O)[C@@H](CO)O1` [2'-Deoxyinosine] the value was 107%; for `CCN(CC)C(=O)C1(c2ccccc2)CC1CN` (centres undefined) [Milnacipran HCl], 106%; for `Clc1ccc(COC(Cn2ccnc2)c2ccc(Cl)cc2Cl)cc1` (centres undefined) [Econazole nitrate (Spectazole)], 71%.
The same measure, in the same setting: the result for `COc1cc(C(=O)OCCCCNC(=N)N)cc(OC)c1O` [Leonurine] reads 112%; that for `C[C@@H](Oc1ccc2[nH]nc(/C=C/c3cnn(CCO)c3)c2c1)c1c(Cl)cncc1Cl`, 5.47%.
Still for that read-out and setting: for `COc1ccccc1S(=O)(=O)Nc1ccc2c(c1)CN(C)C(=O)N2` the value was 46.6%; for `Clc1cccc(CN=C2Nc3ccccc3NC23CCNCC3)c1` [Liproxstatin-1], 70.1%.
As to `O=C(O)c1ccc(O)c2ncccc12`, the cell viability was 108%.
`CO[C@H]1C[C@@H]2CC[C@@H](C)[C@@](O)(O2)C(=O)C(=O)N2CCCC[C@H]2C(=O)O[C@H]([C@H](C)C[C@@H]2CC[C@@H](OP(C)(C)=O)[C@H](OC)C2)CC(=O)[C@H](C)/C=C(\C)[C@@H](O)[C@@H](OC)C(=O)[C@H](C)C[C@H](C)/C=C/C=C/C=C/1C` [Deforolimus (MK-8669)]: the cell viability is 75%.
For the compound `Cc1ccc(-c2n[nH]c3c2C(c2cccc(O)c2)N(c2ccc(C(=O)O)cc2)C3=O)cc1` (centres undefined), the cell viability amounted to 106%.
On the same count and under the same terms, for `C=C(C(=O)O)C1CCC(C)C2CCC(C)=CC12` (centres undefined) [Artemisic acid] the value was 90.8%; for `CC(C)c1ccc(NC(=O)Cn2cnc3c2c(=O)n(C)c(=O)n3C)cc1`, 96.1%.

The record behind these values is the supplement of paper PMC10981050.
